# Legend:
# Assay in all cases: PBM binding z-score (relative to random genomic background probes); higher = stronger binding; sequences stand for … in GC…GCGATTGACAGCGTAGAATGAAGG
# [1] = tested on: RARb homodimer (NR concentration 270 nM)
# How it was run: (§1)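 Custom Agilent 4×180K protein-binding microarrays carried double-stranded probes, each with a 34-nt variable region. These regions held direct-repeat seeds, single-nucleotide variants, half-site ablations and random human genomic background sequences. Ligand-free nuclear receptor dimers were incubated on the arrays for 1 h, antibodies against each partner (one per run) detected binding, and scanned fluorescence was regression-normalized. Binding z-scores take the random background probes as reference.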
# [2] = tested on: RARg:RXRa (NR concentration 270 nM, RXRa partner concentration 90 nM)
# How it was run: as §1
# [3] = tested on: RARg homodimer (NR concentration 270 nM)
# How it was run: as §1
# [4] = tested on: RXRa DBDmut IVT, anti-RXR (DBD mutation: RXRa K156A/R161A, NR concentration 90 nM)
# How it was run: as §1
# [5] = tested on: RXRa homodimer (NR concentration 180 nM)
# How it was run: as §1
# [6] = tested on: THRa:RXRa (NR concentration 90 nM, RXRa partner concentration 90 nM)
# How it was run: as §1
# [7] = tested on: THRa homodimer (NR concentration 90 nM)
# How it was run: as §1
# [8] = tested on: VDR homodimer (NR concentration 270 nM)
# How it was run: as §1
sequence,measurement,setting,value
CTCGAAAGGTCGGTTGGGGTGAGTATACGGATAA,PBM binding z-score,[1],2.88
same,PBM binding z-score,[2],3
same,PBM binding z-score,[3],2.42
same,PBM binding z-score,[4],1.18
same,PBM binding z-score,[5],2.69
same,PBM binding z-score,[6],4.95
same,PBM binding z-score,[7],1.86
same,PBM binding z-score,[8],1.55
CAAACTAGGTCAAGAGATCAAAGTCCGCTTCCCG,PBM binding z-score,[1],3.07
same,PBM binding z-score,[2],4.48
same,PBM binding z-score,[3],4.39
same,PBM binding z-score,[4],1.59
same,PBM binding z-score,[5],3.3
same,PBM binding z-score,[6],2.63
same,PBM binding z-score,[7],0.798
same,PBM binding z-score,[8],0.64
TCGAGTAGGTTAGGGGCATTCAGAATGGCGTCGA,PBM binding z-score,[1],0.976
same,PBM binding z-score,[2],0.269
same,PBM binding z-score,[3],0.406
same,PBM binding z-score,[4],0.45
same,PBM binding z-score,[5],0.658
same,PBM binding z-score,[6],0.87
same,PBM binding z-score,[7],0.0711
same,PBM binding z-score,[8],0.98
CGTCAAAGTTCAAGGTAACGTTACAGAAAGCAGC,PBM binding z-score,[1],4
same,PBM binding z-score,[2],5.44
same,PBM binding z-score,[3],6.2
same,PBM binding z-score,[4],4.52
same,PBM binding z-score,[5],4.96
same,PBM binding z-score,[6],2.94
same,PBM binding z-score,[7],1.13
same,PBM binding z-score,[8],3.32
TCATATAGGTAAACAGGTAAAAGTCCGTAAGTTA,PBM binding z-score,[1],0.493
same,PBM binding z-score,[2],0.41
same,PBM binding z-score,[3],0.406
same,PBM binding z-score,[4],1.53
same,PBM binding z-score,[5],0.676
same,PBM binding z-score,[6],0.697
same,PBM binding z-score,[7],0.445
same,PBM binding z-score,[8],0.448
CCTAGTTGGTCACGAGGTCACACACCGGATATGA,PBM binding z-score,[1],4.65
same,PBM binding z-score,[2],5.36
same,PBM binding z-score,[3],4.66
same,PBM binding z-score,[4],1.84
same,PBM binding z-score,[5],5.19
same,PBM binding z-score,[6],4.43
same,PBM binding z-score,[7],4.41
same,PBM binding z-score,[8],3.84
GGTAGCAGGCCATTTGGGTCACTCAATGACGGGC,PBM binding z-score,[1],2.01
same,PBM binding z-score,[2],1.27
same,PBM binding z-score,[3],1.83
same,PBM binding z-score,[4],-0.513
same,PBM binding z-score,[5],0.775
same,PBM binding z-score,[6],1.84
same,PBM binding z-score,[7],0.696
same,PBM binding z-score,[8],0.494
CCTAGCTGGCCAATCTGGGTCACTCAAGGCTTGA,PBM binding z-score,[1],1.72
same,PBM binding z-score,[2],0.659
same,PBM binding z-score,[3],0.818
same,PBM binding z-score,[4],-0.0999
same,PBM binding z-score,[5],0.716
same,PBM binding z-score,[6],2.69
same,PBM binding z-score,[7],0.234
same,PBM binding z-score,[8],-0.441
GATACAGGGTCAGCTAGAGGCCACAGTATGGAAA,PBM binding z-score,[1],3.61
same,PBM binding z-score,[2],7.06
same,PBM binding z-score,[3],5.21
same,PBM binding z-score,[4],0.909
same,PBM binding z-score,[5],4.27
same,PBM binding z-score,[6],3.39
same,PBM binding z-score,[7],0.56
same,PBM binding z-score,[8],0.844
AACTCTAGGTAAAAGTTCAGTGAATCCCGAGGAT,PBM binding z-score,[1],2.27
same,PBM binding z-score,[2],1.77
same,PBM binding z-score,[3],1.69
same,PBM binding z-score,[4],0.858
same,PBM binding z-score,[5],1.76
same,PBM binding z-score,[6],1.22
same,PBM binding z-score,[7],0.014
same,PBM binding z-score,[8],1.4
TCTAGTTGGTCAAAGGTCACACATTCGAAATGCG,PBM binding z-score,[1],5.15
same,PBM binding z-score,[2],6.77
same,PBM binding z-score,[3],5.76
same,PBM binding z-score,[4],1.62
same,PBM binding z-score,[5],7.57
same,PBM binding z-score,[6],4
same,PBM binding z-score,[7],2.07
same,PBM binding z-score,[8],2.42
CAAACTAGGTCAAATGTCAAAGTCGAGCCAACCA,PBM binding z-score,[1],3.4
same,PBM binding z-score,[2],5.2
same,PBM binding z-score,[3],5.17
same,PBM binding z-score,[4],2.58
same,PBM binding z-score,[5],5.14
same,PBM binding z-score,[6],3.36
same,PBM binding z-score,[7],0.944
same,PBM binding z-score,[8],1.05
AATAGAGGGTCACTAGGCCAGAGTAGGTACGAAT,PBM binding z-score,[1],3.01
same,PBM binding z-score,[2],4.11
same,PBM binding z-score,[3],4.52
same,PBM binding z-score,[4],1.93
same,PBM binding z-score,[5],4.2
same,PBM binding z-score,[6],1.99
same,PBM binding z-score,[7],0.353
same,PBM binding z-score,[8],1.1
AGTCAATGTTCAGGACGAGGTAACGTAAAGCACG,PBM binding z-score,[1],0.0341
same,PBM binding z-score,[2],0.243
same,PBM binding z-score,[3],0.459
same,PBM binding z-score,[4],-0.371
same,PBM binding z-score,[5],0.279
same,PBM binding z-score,[6],2.16
same,PBM binding z-score,[7],1.78
same,PBM binding z-score,[8],0.209
ATATGTAGGTTAGCTGGGCTCATTCAGACTAGGC,PBM binding z-score,[1],0.13
same,PBM binding z-score,[2],0.263
same,PBM binding z-score,[3],0.55
same,PBM binding z-score,[4],-0.108
same,PBM binding z-score,[5],0.38
same,PBM binding z-score,[6],0.702
same,PBM binding z-score,[7],-0.522
same,PBM binding z-score,[8],-0.144
TCATATTGGTAAAGGTGAAAGTCGAACGATATGA,PBM binding z-score,[1],1.33
same,PBM binding z-score,[2],1.28
same,PBM binding z-score,[3],0.994
same,PBM binding z-score,[4],0.405
same,PBM binding z-score,[5],1.79
same,PBM binding z-score,[6],1.08
same,PBM binding z-score,[7],-0.164
same,PBM binding z-score,[8],-0.179
ACAGACAGGTGAGTGAAGGCAACTCAGCTGGACG,PBM binding z-score,[1],-0.0202
same,PBM binding z-score,[2],0.0165
same,PBM binding z-score,[3],0.418
same,PBM binding z-score,[4],-0.43
same,PBM binding z-score,[5],0.192
same,PBM binding z-score,[6],0.383
same,PBM binding z-score,[7],-0.689
same,PBM binding z-score,[8],-0.742
CCTACTGGGCCACGAATGGTCATTGATTCAGTGA,PBM binding z-score,[1],0.417
same,PBM binding z-score,[2],-0.0594
same,PBM binding z-score,[3],0.262
same,PBM binding z-score,[4],-0.448
same,PBM binding z-score,[5],-0.409
same,PBM binding z-score,[6],-0.231
same,PBM binding z-score,[7],-0.537
same,PBM binding z-score,[8],-0.38
TTGCCTAGGTCAGATCGGGCCAGTATACGCTATA,PBM binding z-score,[1],2.16
same,PBM binding z-score,[2],2.77
same,PBM binding z-score,[3],3.6
same,PBM binding z-score,[4],0.0965
same,PBM binding z-score,[5],1.51
same,PBM binding z-score,[6],3.9
same,PBM binding z-score,[7],-0.108
same,PBM binding z-score,[8],-0.389
ACCGACAGGTGATGAAGGTAACTCAGGCTATCAT,PBM binding z-score,[1],0.0533
same,PBM binding z-score,[2],0.16
same,PBM binding z-score,[3],0.23
same,PBM binding z-score,[4],-0.271
same,PBM binding z-score,[5],0.299
same,PBM binding z-score,[6],0.649
same,PBM binding z-score,[7],-0.149
same,PBM binding z-score,[8],-0.217
TCTAGTTGGTCACGGAAGTCACACACGACGGGTA,PBM binding z-score,[1],1.41
same,PBM binding z-score,[2],1.36
same,PBM binding z-score,[3],1.54
same,PBM binding z-score,[4],0.587
same,PBM binding z-score,[5],1.21
same,PBM binding z-score,[6],0.441
same,PBM binding z-score,[7],0.354
same,PBM binding z-score,[8],0.0407
CCGTCTGGGGCAGAAAGGTTACCATACCATCCGG,PBM binding z-score,[1],2.03
same,PBM binding z-score,[2],1.36
same,PBM binding z-score,[3],0.979
same,PBM binding z-score,[4],-0.795
same,PBM binding z-score,[5],1.37
same,PBM binding z-score,[6],0.782
same,PBM binding z-score,[7],-0.335
same,PBM binding z-score,[8],-0.377
GCGACTGGGGCAAAGCAGATTACCATAAGGTTGG,PBM binding z-score,[1],-0.011
same,PBM binding z-score,[2],0.122
same,PBM binding z-score,[3],0.273
same,PBM binding z-score,[4],-0.0663
same,PBM binding z-score,[5],0.0208
same,PBM binding z-score,[6],-0.00555
same,PBM binding z-score,[7],-0.248
same,PBM binding z-score,[8],-0.153
ATCGAAAGGTCGAAGGTGAGTGTACCCACCCGAA,PBM binding z-score,[1],2.58
same,PBM binding z-score,[2],4.02
same,PBM binding z-score,[3],3.37
same,PBM binding z-score,[4],0.847
same,PBM binding z-score,[5],5.11
same,PBM binding z-score,[6],2.3
same,PBM binding z-score,[7],0.0687
same,PBM binding z-score,[8],0.737
CGTCCAAGGTCCAAGGTCAGTGAAGAGATGACGG,PBM binding z-score,[1],3.34
same,PBM binding z-score,[2],2.9
same,PBM binding z-score,[3],3.28
same,PBM binding z-score,[4],1.38
same,PBM binding z-score,[5],2.23
same,PBM binding z-score,[6],2.99
same,PBM binding z-score,[7],1.89
same,PBM binding z-score,[8],1.73
CCACCAAGGTGAACAAGGTCGTTGATTACTATTC,PBM binding z-score,[1],2.39
same,PBM binding z-score,[2],2.05
same,PBM binding z-score,[3],1.62
same,PBM binding z-score,[4],1.32
same,PBM binding z-score,[5],2.07
same,PBM binding z-score,[6],3.42
same,PBM binding z-score,[7],2.4
same,PBM binding z-score,[8],3.07
GGAACGAGGGCAAAGTAGATAGCATCTGTCGACG,PBM binding z-score,[1],0.856
same,PBM binding z-score,[2],1.46
same,PBM binding z-score,[3],1.74
same,PBM binding z-score,[4],2.46
same,PBM binding z-score,[5],1.05
same,PBM binding z-score,[6],0.805
same,PBM binding z-score,[7],-0.36
same,PBM binding z-score,[8],0.946
GCATATAGGTAATACAAGGTGAAAATCCGATTGT,PBM binding z-score,[1],0.426
same,PBM binding z-score,[2],0.529
same,PBM binding z-score,[3],0.709
same,PBM binding z-score,[4],0.0693
same,PBM binding z-score,[5],0.677
same,PBM binding z-score,[6],3.98
same,PBM binding z-score,[7],0.487
same,PBM binding z-score,[8],0.0319
TCTGCTAGGTCAACGATGGGCAGCTAATCTGCTA,PBM binding z-score,[1],2.74
same,PBM binding z-score,[2],3.94
same,PBM binding z-score,[3],5.25
same,PBM binding z-score,[4],0.549
same,PBM binding z-score,[5],2.44
same,PBM binding z-score,[6],2.63
same,PBM binding z-score,[7],0.424
same,PBM binding z-score,[8],-0.398

# — the supplement of paper PMC6555819
